PubChem BioAssay (NCI)
This is part of a sample that, as a whole, favours compounds with a hit. Of some 83,000 tested, about 20% had one in any assay.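 For each line, cells grew in 96-well plates with the test compound present at a single concentration for 48 hours.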 Unmarked numbers belong to inactive results. Calls of active or inactive are those of the source. How the source made its calls: active means growth percent below 10; inactive means the rest.

Experiments:
Experiment in all cases: NCI-60 one-dose screen, 48 h (100 = growth as untreated, 0 = no growth, -100 = all killed)
Conditions in all cases: 10 µM unless noted
[1] = system: NCI-H23 lung
[2] = system: NCI-H226 lung
[3] = system: NCI-H322M lung
[4] = system: HOP-62 NSCLC
[5] = system: NCI-H460 lung
[6] = system: HOP-92 NSCLC
[7] = system: NCI-H522 lung
[8] = system: A549/ATCC NSCLC
[9] = system: 786-0 renal
[10] = system: COLO 205 colon

Q: Which results are given for `CC(=O)OCC(=O)O[C@@H]1C[C@]2(C(C)C)O[C@@]1(C)[C@@H]1CC[C@@H](C)[C@H]1[C@@H]2OC(=O)/C=C/c1ccccc1`?
A: growth [1]: 89.7%; growth [2]: 68.4%; growth [3]: 84.8%; growth [4]: 86.7%; growth [5]: 90.2%; growth [6]: 67.4%; growth [7]: 78.1%; growth [8]: 71.7%; growth [9]: 66.3%; growth [10]: 97.5%

Q: For `CCOC(=O)c1ccc2c(c1)[n+](=O)c(C(C)=O)c(C(F)(F)F)n2[O-]`, which growth [1] is on record?
A: -16.9% (active)

Q: And the growth [2]?
A: 41.2%

Q: What about the growth [3] of the same compound?
A: 94.4%

Q: What about the growth [4] of the same compound?
A: 25.5%

Q: And the growth [5]?
A: -50.7% (active)

Q: What about the growth [6] of the same compound?
A: -29.9% (active)

Q: What about the growth [7] of the same compound?
A: -83.8% (active)

Q: And the growth [8]?
A: 19.2%

Q: What about the growth [9] of the same compound?
A: 11.4%

Q: And the growth [10]?
A: -78.3% (active)

Q: With `Cc1[nH]c(C(=O)Nc2ccc(C(N)=O)cc2OC(C)C)c(Cl)c1Cl` as the compound, how does the growth [1] read?
A: 97.6%

Q: What about the growth [2] of the same compound?
A: 107%

Q: What about the growth [3] of the same compound?
A: 100%

Q: And the growth [4]?
A: 92.7%

Q: What about the growth [5] of the same compound?
A: 85.1%

Q: And the growth [6]?
A: 73.3%

Q: And the growth [7]?
A: 91.7%

Q: And the growth [8]?
A: 100%

Q: What about the growth [9] of the same compound?
A: 102%

Q: And the growth [10]?
A: 115%

Q: Which growth [1] does the source give for `CN(Cc1ccccc1)c1nc(Cl)c(C2CC(c3ccc(Cl)cc3)=NN2c2cc(Cl)cc(Cl)c2)s1` (stereo not given) here?
A: 94.3%

Q: What about the growth [2] of the same compound?
A: 102%

Q: What about the growth [3] of the same compound?
A: 102%

Q: And the growth [4]?
A: 91.6%

Q: And the growth [5]?
A: 106%

Q: And the growth [6]?
A: 91.6%

Q: What about the growth [7] of the same compound?
A: 91.3%

Q: And the growth [8]?
A: 95%

Q: And the growth [9]?
A: 93.8%

Q: And the growth [10]?
A: 105%

Q: With `COc1ccc(/C=C2/CCc3cc4ccc(OC)cc4[o+]c32)c(O)c1` as the compound, how does the growth [1] read?
A: 72.7%

Q: And the growth [2]?
A: 81.5%

Q: And the growth [3]?
A: 84.6%

Q: What about the growth [4] of the same compound?
A: 95.9%

Q: And the growth [5]?
A: 25.3%

Q: What about the growth [6] of the same compound?
A: 56.1%

Q: What about the growth [7] of the same compound?
A: 77.5%

Q: What about the growth [8] of the same compound?
A: 94.9%

Q: And the growth [9]?
A: -6.35% (active)

Q: What about the growth [10] of the same compound?
A: 84.1%

Q: How did the growth [1] turn out when `Cc1ccc(NC(=O)c2ccc(Nc3ncnc4c3cnn4-c3cccc(F)c3)cc2)cc1` was run?
A: 99.6%

Q: And the growth [2]?
A: 96.5%

Q: And the growth [3]?
A: 103%

Q: What about the growth [4] of the same compound?
A: 94.7%

Q: And the growth [5]?
A: 102%

Q: What about the growth [6] of the same compound?
A: 102%

Q: And the growth [7]?
A: 96%

Q: And the growth [8]?
A: 99.9%

Q: And the growth [9]?
A: 95.8%

Q: And the growth [10]?
A: 109%

Q: `O=C(CSc1nc(-c2ccccc2)cn1-c1ccc(Cl)cc1)c1ccc([N+](=O)[O-])cc1` was tested. Which growth [1] did it give?
A: 78.5%

Q: And the growth [2]?
A: 84.7%

Q: And the growth [3]?
A: 89%

Q: And the growth [4]?
A: 96.2%

Q: What about the growth [5] of the same compound?
A: 79.5%

Q: What about the growth [6] of the same compound?
A: 87.5%

Q: What about the growth [7] of the same compound?
A: 70.5%

Q: And the growth [8]?
A: 86.8%

Q: And the growth [9]?
A: 90.3%

Q: What about the growth [10] of the same compound?
A: 96.1%

Q: Which growth [1] does the source give for `CC(=O)Oc1ccccc1C(=O)N(Cc1ccc2c(Cl)cc(Cl)c(O)c2n1)c1ccccc1` here?
A: 50.3%

Q: What about the growth [2] of the same compound?
A: 66.4%

Q: What about the growth [3] of the same compound?
A: 54.9%

Q: What about the growth [4] of the same compound?
A: 36.6%

Q: What about the growth [5] of the same compound?
A: 29.7%

Q: And the growth [6]?
A: 61.6%

Q: What about the growth [7] of the same compound?
A: 72.2%

Q: And the growth [8]?
A: 29.2%

Q: And the growth [9]?
A: 59.1%

Q: And the growth [10]?
A: 93.7%

Q: Which results are given for `Cc1[nH]c(C(=O)Nc2ccccc2OC2CCNC2)c(Cl)c1Cl` (stereo not given)?
A: growth [1]: 87.1%; growth [2]: 80.6%; growth [3]: 92.1%; growth [4]: 78.7%; growth [5]: 72.6%; growth [6]: 72.6%; growth [7]: 60.7%; growth [8]: 101%; growth [9]: 68.9%; growth [10]: 83.5%

Q: How did the growth [1] turn out when `C#CCOc1cccc(-c2ncnc3cc(NC(=O)CCl)ccc23)c1` was run?
A: 10.3%

Q: And the growth [2]?
A: -11% (active)

Q: And the growth [3]?
A: 71.8%

Q: And the growth [4]?
A: -46.2% (active)

Q: And the growth [5]?
A: -18.7% (active)

Q: What about the growth [6] of the same compound?
A: -67.1% (active)

Q: What about the growth [7] of the same compound?
A: -77.1% (active)

Q: What about the growth [8] of the same compound?
A: 16.7%

Q: What about the growth [9] of the same compound?
A: -85.4% (active)

Q: What about the growth [10] of the same compound?
A: -82.4% (active)

Q: With `CC1=C(C(=O)OCc2ccccc2)C(c2ccc3c(c2)OCO3)n2c(nc3ccccc32)N1` (stereo not given) as the compound, how does the growth [1] read?
A: 49.3%

Q: What about the growth [2] of the same compound?
A: 58.2%

Q: What about the growth [3] of the same compound?
A: 47%

Q: What about the growth [4] of the same compound?
A: 44.2%

Q: And the growth [5]?
A: 6.62% (active)

Q: And the growth [6]?
A: 78.5%

Q: What about the growth [7] of the same compound?
A: 26.3%

Q: And the growth [8]?
A: 47.1%

Q: What about the growth [9] of the same compound?
A: 43.1%

Q: And the growth [10]?
A: 37.2%

Q: With `CCN1CCN(c2cc(C(=O)Nc3cccc(Nc4ccc5c(OC)cccc5n4)c3)cc(C(F)(F)F)c2)CC1` as the compound, how does the growth [1] read?
A: 44.5%

Q: And the growth [2]?
A: 45.1%

Q: And the growth [3]?
A: 26.2%

Q: And the growth [4]?
A: 5.17% (active)

Q: And the growth [5]?
A: -48.7% (active)

Q: And the growth [6]?
A: -3.85% (active)

Q: And the growth [7]?
A: -45.2% (active)

Q: And the growth [8]?
A: 21.1%

Q: What about the growth [9] of the same compound?
A: -70.1% (active)

Q: And the growth [10]?
A: -77.1% (active)

Q: Which growth [1] does the source give for `COc1ccc(N/N=C/c2ccc3c(c2)Sc2ccccc2N3C)cc1` here?
A: 76.8%

Q: And the growth [2]?
A: -68.4% (active)

Q: What about the growth [3] of the same compound?
A: 77.1%

Q: And the growth [4]?
A: 66.9%

Q: And the growth [5]?
A: 28.9%

Q: And the growth [6]?
A: 67.5%

Q: What about the growth [7] of the same compound?
A: 46.9%

Q: And the growth [8]?
A: 57.2%

Q: What about the growth [9] of the same compound?
A: 88.4%

Q: What about the growth [10] of the same compound?
A: 102%

Q: Which results are given for `CN1CCN(Cc2ccc(NC(=O)c3cncc(C#Cc4c(N)ncc5ccccc45)c3)cc2C(F)(F)F)CC1`?
A: growth [1]: -59.1% (active); growth [2]: -11.8% (active); growth [3]: -37% (active); growth [4]: -83.7% (active); growth [5]: -71.5% (active); growth [6]: -59.2% (active); growth [7]: -83.9% (active); growth [8]: -87.7% (active); growth [9]: -80.8% (active); growth [10]: -90.4% (active)

Q: What does the source list for `Nc1ncnc2c1N=C(c1ccc([N+](=O)[O-])cc1)CC(c1ccc3c(c1)OCO3)N2` (stereo not given)?
A: growth [1]: 83.8%; growth [2]: 86.5%; growth [3]: 87.3%; growth [4]: 86.6%; growth [5]: 96.2%; growth [6]: 34%; growth [7]: 84.9%; growth [8]: 96.6%; growth [9]: 98.7%; growth [10]: 96.2%

Q: Which growth [1] does the source give for `COc1ccc(C(=O)/C=C/c2ccc(C)cc2)cc1S(N)(=O)=O` here?
A: 77.4%

Q: And the growth [2]?
A: 83%

Q: What about the growth [3] of the same compound?
A: 36.1%

Q: What about the growth [4] of the same compound?
A: 78.1%

Q: What about the growth [5] of the same compound?
A: 53.5%

Q: What about the growth [6] of the same compound?
A: 41.2%

Q: What about the growth [7] of the same compound?
A: 43.1%

Q: What about the growth [8] of the same compound?
A: 43.6%

Q: What about the growth [9] of the same compound?
A: 40.8%

Q: And the growth [10]?
A: 95.8%

Q: For `C=CCNc1nc(O)c(/C=C2\C=Nc3ncccc32)s1`, which growth [1] is on record?
A: 6.83% (active)

Q: What about the growth [2] of the same compound?
A: 10.7%

Q: What about the growth [3] of the same compound?
A: 10.2%

Q: What about the growth [4] of the same compound?
A: -10.8% (active)

Q: What about the growth [5] of the same compound?
A: 2.18% (active)

Q: And the growth [6]?
A: -1.86% (active)

Q: What about the growth [7] of the same compound?
A: -5.27% (active)

Q: And the growth [8]?
A: 13.2%

Q: What about the growth [9] of the same compound?
A: 4.4% (active)

Q: What about the growth [10] of the same compound?
A: -20.1% (active)

Q: With `COC(=O)c1nc(-c2ccccc2)oc1S(=O)(=O)NCC(c1ccc(Cl)cc1)N1CCCCC1` (stereo not given) as the compound, how does the growth [1] read?
A: 84.4%

Q: What about the growth [2] of the same compound?
A: 88.5%

Q: What about the growth [3] of the same compound?
A: 97.2%

Q: What about the growth [4] of the same compound?
A: 90.9%

Q: And the growth [5]?
A: 85.6%

Q: And the growth [6]?
A: 48.8%

Q: What about the growth [7] of the same compound?
A: 25.6%

Q: What about the growth [8] of the same compound?
A: 85.3%

Q: And the growth [9]?
A: 59.8%

Q: What about the growth [10] of the same compound?
A: 72.1%

Q: Which growth [1] does the source give for `O=c1c2cccc3c(N4CCOCC4)ccc(c32)c2nc3ccccc3n12` here?
A: 76.9%

Q: What about the growth [2] of the same compound?
A: 91%

Q: What about the growth [3] of the same compound?
A: 89.1%

Q: What about the growth [4] of the same compound?
A: 86.4%

Q: What about the growth [5] of the same compound?
A: 88.4%

Q: What about the growth [6] of the same compound?
A: 59.2%

Q: What about the growth [7] of the same compound?
A: 80.5%

Q: What about the growth [8] of the same compound?
A: 92.7%

Q: And the growth [9]?
A: 97.5%

Q: What about the growth [10] of the same compound?
A: 87.6%

Q: With `CSc1nc(CC(C)C)c(C#N)c(=O)n1C` as the compound, how does the growth [1] read?
A: 66.8%

Q: And the growth [2]?
A: 60.3%

Q: And the growth [3]?
A: 84.7%

Q: And the growth [4]?
A: 79.3%

Q: And the growth [5]?
A: 83.3%

Q: What about the growth [6] of the same compound?
A: 8.54% (active)

Q: And the growth [7]?
A: 39.2%

Q: And the growth [8]?
A: 80.7%

Q: And the growth [9]?
A: 57.9%

Q: And the growth [10]?
A: 43.3%

Q: How did the growth [1] turn out when `O=C(O)c1nn(-c2ccc(Cl)cc2)nc1N1CCCC1` was run?
A: 91%

Q: What about the growth [2] of the same compound?
A: 90.8%

Q: What about the growth [3] of the same compound?
A: 97.7%

Q: And the growth [4]?
A: 97.5%

Q: And the growth [5]?
A: 101%

Q: What about the growth [6] of the same compound?
A: 77.1%

Q: And the growth [7]?
A: 89.3%

Q: What about the growth [8] of the same compound?
A: 101%

Q: What about the growth [9] of the same compound?
A: 100%

Q: And the growth [10]?
A: 111%
